Laboratory results reported in PubChem BioAssay (Tox21).
Inconclusive results are not listed. A call without a number means that no potency is given here. The source made the active and inactive calls. Unless noted, calls follow the shape of the dose curve; as a rule, active = well fitted curve in the direction sought with a large enough effect in the repeat runs; inconclusive = weak or mixed curves; inactive = no such curve, though single readings can be large; an effect the other way counts as inactive or inconclusive.

What was measured:
[1] = qHTS assay for small molecule agonists of the p53 signaling pathway (AID 651631; calls by dose curve; also: nearly all actives have a fitted effect of over 15% in size; also: potency is read from the fitted curve at half-maximal effect)
Method in brief: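 Beta-lactamase reporter activity under p53 response elements was quantified in HCT-116 cells by FRET fluorescence, following 16 h incubation with test compounds at 37 °C and 2 h substrate development at room temperature.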

[2] = qHTS assay for small molecules that induce genotoxicity in human embryonic kidney cells expressing luciferase-tagged ATAD5 (AID 651632); also: nearly all actives have a fitted effect of over 15% in size; also: potency is read from the fitted curve at half-maximal effect
Method in brief: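 HEK293T cells carrying a luciferase reporter tagged to ATAD5 were exposed to compound or DMSO vehicle for 16 hr at 37C, 5% CO2. Amplite was added, and after 30 min at room temperature luciferase activity was read as a marker of ATAD5 induction.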

[3] = qHTS assay for small molecule agonists of the p53 signaling pathway - cell viability (AID 651633; calls by dose curve; also: nearly all actives have a fitted effect of over 30% in size; also: potency is read from the fitted curve at half-maximal effect)
Method in brief: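 p53RE-bla cells, seeded at 4,000 per well and rested 5 h at 37 C/5% CO2, received compounds in DMSO for 16 h at 37 C. CellTiter-Glo was then added, and luminescence was read after 30 min at room temperature to gauge cytotoxicity.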

[4] = qHTS assay for small molecules that induce genotoxicity in human embryonic kidney cells expressing luciferase-tagged ATAD5 - cell viability (AID 651634; calls by dose curve; also: nearly all actives have a fitted effect of over 25% in size)
Method in brief: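 HEK293T cells expressing luciferase-tagged ATAD5 were exposed to compound or DMSO for 15.5 hr at 37C, 5% CO2. Viability was then read as live-cell protease activity by CellTiter-Fluor fluorescence after 30 min at 37C.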

[5] = qHTS assay for small molecule disruptors of the mitochondrial membrane potential - cell viability (AID 720634; calls by dose curve; also: nearly all actives have a fitted effect of over 20% in size; also: potency is read from the fitted curve at half-maximal effect)
Method in brief: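 HepG2 cells seeded overnight at 37 C, then exposed to compound or DMSO for 1 hr at 37 C, 5% CO2. m-MPI dye added, then CellTiter-Glo for 30 min at room temperature; viability read as ATP luminescence.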

[6] = qHTS assay for small molecule disruptors of the mitochondrial membrane potential (AID 720635); also: potency is read from the fitted curve at half-maximal effect
Method in brief: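 HepG2 cells (2,000/well) attached overnight at 37C, then took compound for 1 hr at 37C, 5% CO2. Mito-MPS dye was added for 30 min; fluorescence was read at 490/535 nm (monomers) and 540/590 nm (aggregates).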

[7] = qHTS assay to test for compound auto fluorescence at 590 nm (red) in HepG2 cells (AID 720674)
Method in brief: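 Rose Bengal sodium served as the red fluorophore standard. HepG2 monolayers (overnight attachment, MEM with 10% FBS) were exposed to test compounds for 1 hr at 37 C and read at Ex 540/Em 590 nm.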

[8] = qHTS assay to test for compound auto fluorescence at 535 nm (green) in HepG2 cells (AID 720675)
[9] = qHTS assay to test for compound auto fluorescence at 460 nm (blue) in HEK293 cells (AID 720678)
Method in brief: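 HEK293 cells (2,000 per well, medium with 10% dialyzed FBS) attached for 4-5 hr at 37C, then received compound and stood overnight at 37C, 5% CO2. Blue fluorescence was read at Ex/Em 405/460 nm and expressed relative to triamterene.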

[10] = qHTS assay to test for compound auto fluorescence at 590 nm (red) in HEK293 cells (AID 720679)
Method in brief: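 HEK293 cells (2,000/well, medium with 10% dialyzed FBS) attached for 4-5 hr at 37C, received 23 nL compound and were incubated overnight at 37C, 5% CO2. Red fluorescence was then read at 540/590nm Ex/Em, referenced to Rose Bengal sodium.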

[11] = qHTS assay to test for compound auto fluorescence at 460 nm (blue) in HEK293 cell free culture (AID 720681)
Method in brief: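 Test compounds were pinned into cell-free culture medium (DMEM with 10% FBS) and fluorescence was read directly at Ex/Em 405/460 nm. Signals were expressed as fluorescence equivalents of triamterene, with DMSO vehicle as control.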

[12] = qHTS assay to test for compound auto fluorescence at 535 nm (green) in HEK293 cell free culture (AID 720682)
Method in brief: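 Each library compound, or DMSO control, is added by pintool to medium alone, comprising DMEM and 10% FBS. Emission at 535 nm following 485 nm excitation is quantified against fluorescein.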

[13] = qHTS assay to test for compound auto fluorescence at 590 nm (red) in HEK293 cell free culture (AID 720683)
Method in brief: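 Tox21 10K library compounds were pinned into cell-free DMEM with 10% FBS and fluorescence was read at excitation 540 nm. Activity is expressed as Rose Bengal sodium equivalency.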

[14] = qHTS assay to test for compound auto fluorescence at 590 nm (red) in HepG2 cell free culture (AID 720684)
Method in brief: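 Red fluorescence (540 nm excitation, 590 nm emission) was measured after compound transfer into cell-free MEM supplemented with 10% FBS. Values are equivalencies against Rose Bengal sodium.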

[15] = qHTS assay to test for compound auto fluorescence at 460 nm (blue) in HepG2 cell free culture (AID 720685)
Method in brief: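 Compound (23 nL) or DMSO pinned into cell-free MEM with 10% FBS; blue fluorescence read at 405/460 nm excitation/emission, expressed as auto-fluorescence equivalency to triamterene.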

[16] = qHTS assay to test for compound auto fluorescence at 535 nm (green) in HepG2 cell free culture (AID 720686)
[17] = qHTS assay to test for compound auto fluorescence at 460 nm (blue) in HepG2 cells (AID 720687)
Method in brief: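 Cells (2,000/well in MEM with 10% FBS) attached overnight at 37 C, then were exposed to compound or DMSO for 1 hr at 37 C, 5% CO2. Fluorescence read at Ex/Em 405/460 nm, expressed as triamterene-equivalent signal.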

[18] = qHTS assay to test for compound auto fluorescence at 535 nm (green) in HEK293 cells (AID 720680)
[19] = target: Glucocorticoid receptor (Homo sapiens) (UniProt P04150); experiment: qHTS assay to identify small molecule agonists of the glucocorticoid receptor (GR) signaling pathway (AID 720691; active = well fitted activation curve with a large enough effect in the signal ratio in the repeat runs, not every such curve was filed as active; the % refers to the signal ratio); conditions: GR-bla HeLa, beta-lactamase reporter ratio, 18 h; activation: at 62.4 µM (top of the series)
Method in brief: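 GR-bla HeLa cells (beta-lactamase reporter under glucocorticoid response element) were plated 4 h at 37 C/5% CO2, given compounds in DMSO, and incubated 18 h at 37 C. LiveBLAzer B/G FRET substrate was added for 2 h at room temperature, then fluorescence intensity read.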

[20] = target: Glucocorticoid receptor (Homo sapiens) (UniProt P04150); experiment: qHTS assay to identify small molecule antagonists of the glucocorticoid receptor (GR) signaling pathway (AID 720692; active = well fitted inhibition curve with a large enough effect in the signal ratio in the repeat runs, not every such curve was filed as active; the % refers to the signal ratio)
Method in brief: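 GR-bla HeLa cells (beta-lactamase reporter under glucocorticoid response element) were pre-plated 4 h at 37 C, treated with compounds plus 5 nM dexamethasone (final) for 18 h, then read by LiveBLAzer B/G FRET fluorescence after 2 h.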

Sequence of Glucocorticoid receptor (Homo sapiens) (P04150 whole entry, looked up): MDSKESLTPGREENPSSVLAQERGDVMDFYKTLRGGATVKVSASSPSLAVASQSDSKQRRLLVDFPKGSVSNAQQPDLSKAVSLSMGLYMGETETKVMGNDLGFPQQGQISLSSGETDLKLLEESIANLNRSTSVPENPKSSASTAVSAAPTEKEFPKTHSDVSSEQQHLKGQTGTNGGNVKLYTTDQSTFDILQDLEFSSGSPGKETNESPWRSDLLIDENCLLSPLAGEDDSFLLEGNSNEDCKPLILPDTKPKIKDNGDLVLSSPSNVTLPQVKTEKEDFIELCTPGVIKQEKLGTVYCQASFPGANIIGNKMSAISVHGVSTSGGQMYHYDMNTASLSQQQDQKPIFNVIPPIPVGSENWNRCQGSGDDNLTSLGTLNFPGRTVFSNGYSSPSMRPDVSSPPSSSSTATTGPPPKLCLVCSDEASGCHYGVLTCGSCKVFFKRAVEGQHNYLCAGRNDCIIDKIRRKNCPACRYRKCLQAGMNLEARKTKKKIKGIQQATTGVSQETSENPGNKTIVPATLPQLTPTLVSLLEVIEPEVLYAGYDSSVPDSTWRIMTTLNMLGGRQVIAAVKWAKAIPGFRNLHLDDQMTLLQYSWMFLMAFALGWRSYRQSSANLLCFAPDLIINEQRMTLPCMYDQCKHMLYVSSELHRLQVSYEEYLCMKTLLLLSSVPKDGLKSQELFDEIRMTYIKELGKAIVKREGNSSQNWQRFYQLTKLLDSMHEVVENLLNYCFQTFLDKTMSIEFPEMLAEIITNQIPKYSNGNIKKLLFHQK

SMILES | Potency [1] | Potency [2] | Potency [3] | Potency [4] | Potency [5] | Potency [6] | outcome [7] | Potency [8] | Potency [9] | outcome [10] | Potency [11] | outcome [12] | outcome [13] | outcome [14] | Potency [15] | Potency [16] | Potency [17] | outcome [18] | Potency [19] | Potency [20]
CC(C)OC(=O)Nc1ccc2nc(-c3cscn3)[nH]c2c1 | 2.37 µM (active) | 10.6 µM (active) | inactive | inactive | inactive | 9.87 µM (active) | inactive | inactive | inactive | inactive | inactive | inactive | inactive | inactive | inactive | inactive | inactive |  |  | 
NC(N)=NCC1COC2(CCCCC2)O1 (centres undefined) | inactive | inactive | inactive | inactive | inactive | inactive | inactive | inactive | inactive |  | inactive | inactive | inactive | inactive | inactive | inactive | inactive | inactive | inactive | inactive
CCOC(=O)Cc1ccc(-c2ccccc2)cc1 | inactive | inactive | inactive | inactive | inactive | inactive | inactive | inactive | inactive | inactive | inactive | inactive | inactive | inactive | inactive | inactive | inactive |  |  | 
CCN(CC)CCOC[C@H]1O[C@@H](O)[C@H](OCCN(CC)CC)[C@@H](O)[C@@H]1O | inactive | inactive | inactive | inactive | inactive | inactive | inactive | inactive | inactive | inactive | inactive | inactive | inactive | inactive | inactive | inactive | inactive |  | inactive | inactive
CC(C)(Oc1ccc(C2CCCc3ccccc32)cc1)C(=O)O (centres undefined) | inactive | inactive | inactive | inactive | inactive | inactive | inactive | inactive | inactive |  | inactive | inactive | inactive | inactive | inactive | inactive | inactive | inactive | inactive | inactive
CO/N=C(\C(=O)N[C@@H]1C(=O)N2C(C(=O)O)=C(CSc3nc(C)c(CC(=O)O)s3)CS[C@H]12)c1csc(N)n1 | inactive | inactive | inactive | inactive | inactive | inactive |  | inactive | inactive | inactive | inactive | inactive | inactive | inactive | inactive | inactive | inactive | inactive | inactive | 
O=C(O)c1cc2cc(Cc3cccnc3)ccc2o1 | inactive | inactive | inactive | inactive | inactive | inactive | inactive | inactive | inactive | inactive | inactive | inactive | inactive | inactive | inactive | inactive | inactive |  | inactive | inactive
Nc1cc(Cl)c(NC2=NCCN2)c(Cl)c1 | inactive | inactive | inactive | inactive | inactive | inactive | inactive | inactive | inactive |  | inactive | inactive | inactive | inactive | inactive | inactive | inactive | inactive | inactive | inactive
CN1[C@@H](CC(=O)c2ccccc2)CCC[C@H]1C[C@H](O)c1ccccc1 | inactive | inactive | inactive | inactive | inactive |  | inactive | inactive | inactive | inactive | inactive | inactive | inactive | inactive | inactive | inactive | inactive |  |  | 
CCC[C@@H]1C[C@@H](C(=O)N[C@@H]([C@H]2O[C@H](SC)[C@H](OP(=O)(O)O)[C@@H](O)[C@H]2O)[C@H](C)Cl)N(C)C1 | inactive | inactive | inactive |  | inactive | inactive | inactive | inactive | inactive | inactive | inactive | inactive | inactive | inactive | inactive | inactive | inactive | inactive | inactive | inactive
O=P(O)(O)OP(=O)(O)OP(=O)(O)O | inactive | inactive | inactive | inactive | inactive | inactive |  | inactive | inactive | inactive | inactive |  | inactive | inactive | inactive | inactive | inactive |  | inactive | inactive
C=CC[N@@+]12CC[C@@]34c5ccccc5N5/C=C6/[C@H]7C[C@H]8[C@@]9(CC[N@@+]8(CC=C)C/C7=C/CO)c7ccccc7N(/C=C(/[C@@H](C[C@@H]31)/C(=C\CO)C2)[C@H]54)[C@@H]69 | inactive | inactive | inactive |  | inactive | inactive | inactive | inactive | inactive | inactive | inactive | inactive | inactive | inactive | inactive |  | inactive | inactive | inactive | inactive
NCC(O)CC(=O)O (centres undefined) | inactive | inactive | inactive |  | inactive | inactive | inactive | inactive | inactive | inactive | inactive | inactive | inactive | inactive | inactive |  | inactive | inactive | inactive | inactive
CCCCCCCCOC(=O)c1cc(O)c(O)c(O)c1 | 61.1 µM (active) | inactive | 54.5 µM (active) |  | 13.7 µM (active) | 6.11 µM (active) | inactive | inactive | inactive | inactive | inactive | inactive | inactive | inactive | inactive | inactive | inactive | inactive |  | 
O=C(N[C@H](CO)[C@H](O)c1ccc([N+](=O)[O-])cc1)C(Cl)Cl | inactive | inactive | inactive | inactive | inactive |  | inactive | inactive | inactive | inactive | inactive | inactive | inactive | inactive | inactive | inactive |  | inactive |  | 
CC1CCCCN1CCCOC(=O)c1ccccc1 (centres undefined) | inactive | inactive | inactive |  | inactive | inactive |  | inactive | inactive | inactive | inactive | inactive | inactive | inactive | inactive | inactive | inactive | inactive | inactive | inactive
CCOC(=O)[C@H](CCc1ccccc1)N[C@@H](C)C(=O)N1[C@H](C(=O)O)C[C@H]2CCCC[C@@H]21 | inactive | inactive | inactive | inactive | inactive | inactive |  | inactive | inactive |  | inactive | inactive | inactive | inactive | inactive | inactive | inactive | inactive | inactive | inactive
